Measured values taken from the supplement of paper PMC4466140.

Target: AgAbp1
Assay: SPOT peptide array binding signal intensity (averaged, normalized) (arbitrary units (background-subtracted, floor 0; scale differs between SH3 domains)); higher = stronger binding of the SH3 domain to the peptide
Procedure, shortened: (§1)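 The binding signal is the normalized, background-subtracted spot intensity averaged over replicates; its arbitrary units differ between domains. It was obtained by incubating 10 μg/ml GST-fused SH3 domains from four yeast species overnight at 4°C in TBS-based blocking buffer on cellulose membranes with synthetic 15-mer peptides, cysteines replaced by serines, then detecting with anti-GST antibody, HRP anti-mouse secondary and luminol.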

Binder	SPOT peptide array binding signal intensity
IHTRRPSSTSQYLIR	235

Target: AgBbc1
Assay: as above
Procedure, shortened: as §1

Binder	SPOT peptide array binding signal intensity
IHTRRPSSTSQYLIR	354

Target: AgBem1-D1
Assay: as above
Procedure, shortened: as §1

Binder	SPOT peptide array binding signal intensity
IHTRRPSSTSQYLIR	254

Target: AgBzz1-D1
Assay: as above
Procedure, shortened: as §1

Binder	SPOT peptide array binding signal intensity
IHTRRPSSTSQYLIR	73.5

Target: AgBzz1-D2
Assay: as above
Procedure, shortened: as §1

Binder	SPOT peptide array binding signal intensity
IHTRRPSSTSQYLIR	58.5

Target: AgCyk3
Assay: as above
Procedure, shortened: as §1

Binder	SPOT peptide array binding signal intensity
IHTRRPSSTSQYLIR	4

Target: AgFus1
Assay: as above
Procedure, shortened: as §1

Binder	SPOT peptide array binding signal intensity
IHTRRPSSTSQYLIR	406

Target: AgHof1
Assay: as above
Procedure, shortened: as §1

Binder	SPOT peptide array binding signal intensity
IHTRRPSSTSQYLIR	44.2

Target: AgHse1
Assay: as above
Procedure, shortened: as §1

Binder	SPOT peptide array binding signal intensity
IHTRRPSSTSQYLIR	202

Target: AgLsb1
Assay: as above
Procedure, shortened: as §1

Binder	SPOT peptide array binding signal intensity
IHTRRPSSTSQYLIR	242

Target: AgLsb4
Assay: as above
Procedure, shortened: as §1

Binder	SPOT peptide array binding signal intensity
IHTRRPSSTSQYLIR	32

Target: AgMyo5
Assay: as above
Procedure, shortened: as §1

Binder	SPOT peptide array binding signal intensity
IHTRRPSSTSQYLIR	194

Target: AgNbp2
Assay: as above
Procedure, shortened: as §1

Binder	SPOT peptide array binding signal intensity
IHTRRPSSTSQYLIR	106

Target: AgRvs167
Assay: as above
Procedure, shortened: as §1

Binder	SPOT peptide array binding signal intensity
IHTRRPSSTSQYLIR	1.33

Target: AgSho1
Assay: as above
Procedure, shortened: as §1

Binder	SPOT peptide array binding signal intensity
IHTRRPSSTSQYLIR	22.5

Target: AgSla1-D1-D2
Assay: as above
Procedure, shortened: as §1

Binder	SPOT peptide array binding signal intensity
IHTRRPSSTSQYLIR	44

Target: AgSla1-D3
Assay: as above
Procedure, shortened: as §1

Binder	SPOT peptide array binding signal intensity
IHTRRPSSTSQYLIR	11.8

Target: CaAbp1-D1
Assay: as above
Procedure, shortened: as §1

Binder	SPOT peptide array binding signal intensity
IHTRRPSSTSQYLIR	732

Target: CaAbp1-D2
Assay: as above
Procedure, shortened: as §1

Binder	SPOT peptide array binding signal intensity
IHTRRPSSTSQYLIR	571

Target: CaBbc1
Assay: as above
Procedure, shortened: as §1

Binder	SPOT peptide array binding signal intensity
IHTRRPSSTSQYLIR	415

Target: CaBem1-D1
Assay: as above
Procedure, shortened: as §1

Binder	SPOT peptide array binding signal intensity
IHTRRPSSTSQYLIR	43

Target: CaBzz1-D1
Assay: as above
Procedure, shortened: as §1

Binder	SPOT peptide array binding signal intensity
IHTRRPSSTSQYLIR	249

Target: CaBzz1-D2
Assay: as above
Procedure, shortened: as §1

Binder	SPOT peptide array binding signal intensity
IHTRRPSSTSQYLIR	267

Target: CaCyk3
Assay: as above
Procedure, shortened: as §1

Binder	SPOT peptide array binding signal intensity
IHTRRPSSTSQYLIR	17

Target: CaFus1
Assay: as above
Procedure, shortened: as §1

Binder	SPOT peptide array binding signal intensity
IHTRRPSSTSQYLIR	699

Target: CaHof1
Assay: as above
Procedure, shortened: as §1

Binder	SPOT peptide array binding signal intensity
IHTRRPSSTSQYLIR	0.5

Target: CaHse1
Assay: as above
Procedure, shortened: as §1

Binder	SPOT peptide array binding signal intensity
IHTRRPSSTSQYLIR	110

Target: CaLsb1
Assay: as above
Procedure, shortened: as §1

Binder	SPOT peptide array binding signal intensity
IHTRRPSSTSQYLIR	22

Target: CaLsb4
Assay: as above
Procedure, shortened: as §1

Binder	SPOT peptide array binding signal intensity
IHTRRPSSTSQYLIR	150

Target: CaMyo5
Assay: as above
Procedure, shortened: as §1

Binder	SPOT peptide array binding signal intensity
IHTRRPSSTSQYLIR	208

Target: CaNbp2
Assay: as above
Procedure, shortened: as §1

Binder	SPOT peptide array binding signal intensity
IHTRRPSSTSQYLIR	94.5

Target: CaRvs167
Assay: as above
Procedure, shortened: as §1

Binder	SPOT peptide array binding signal intensity
IHTRRPSSTSQYLIR	19.7

Target: CaRvs167-3
Assay: as above
Procedure, shortened: as §1

Binder	SPOT peptide array binding signal intensity
IHTRRPSSTSQYLIR	69.5

Target: CaSho1
Assay: as above
Procedure, shortened: as §1

Binder	SPOT peptide array binding signal intensity
IHTRRPSSTSQYLIR	369

Target: CaSla1-D1-D2
Assay: as above
Procedure, shortened: as §1

Binder	SPOT peptide array binding signal intensity
IHTRRPSSTSQYLIR	126

Target: CaSla1-D3
Assay: as above
Procedure, shortened: as §1

Binder	SPOT peptide array binding signal intensity
IHTRRPSSTSQYLIR	15.8

Target: ScAbp1
Assay: as above
Procedure, shortened: as §1

Binder	SPOT peptide array binding signal intensity
IHTRRPSSTSQYLIR	97.5

Target: ScBbc1
Assay: as above
Procedure, shortened: as §1

Binder	SPOT peptide array binding signal intensity
IHTRRPSSTSQYLIR	144

Target: ScBem1-D1
Assay: as above
Procedure, shortened: as §1

Binder	SPOT peptide array binding signal intensity
IHTRRPSSTSQYLIR	40.5

Target: ScBzz1-D1
Assay: as above
Procedure, shortened: as §1

Binder	SPOT peptide array binding signal intensity
IHTRRPSSTSQYLIR	50

Target: ScBzz1-D2
Assay: as above
Procedure, shortened: as §1

Binder	SPOT peptide array binding signal intensity
IHTRRPSSTSQYLIR	50.5

Target: ScCyk3
Assay: as above
Procedure, shortened: as §1

Binder	SPOT peptide array binding signal intensity
IHTRRPSSTSQYLIR	35

Target: ScFus1
Assay: as above
Procedure, shortened: as §1

Binder	SPOT peptide array binding signal intensity
IHTRRPSSTSQYLIR	593

Target: ScHof1
Assay: as above
Procedure, shortened: as §1

Binder	SPOT peptide array binding signal intensity
IHTRRPSSTSQYLIR	1

Target: ScHse1
Assay: as above
Procedure, shortened: as §1

Binder	SPOT peptide array binding signal intensity
IHTRRPSSTSQYLIR	465

Target: ScLsb1
Assay: as above
Procedure, shortened: as §1

Binder	SPOT peptide array binding signal intensity
IHTRRPSSTSQYLIR	3

Target: ScLsb2
Assay: as above
Procedure, shortened: as §1

Binder	SPOT peptide array binding signal intensity
IHTRRPSSTSQYLIR	162

Target: ScLsb3
Assay: as above
Procedure, shortened: as §1

Binder	SPOT peptide array binding signal intensity
IHTRRPSSTSQYLIR	158

Target: ScLsb4
Assay: as above
Procedure, shortened: as §1

Binder	SPOT peptide array binding signal intensity
IHTRRPSSTSQYLIR	6.5

Target: ScMyo3
Assay: as above
Procedure, shortened: as §1

Binder	SPOT peptide array binding signal intensity
IHTRRPSSTSQYLIR	82

Target: ScMyo5
Assay: as above
Procedure, shortened: as §1

Binder	SPOT peptide array binding signal intensity
IHTRRPSSTSQYLIR	243

Target: ScNbp2
Assay: as above
Procedure, shortened: as §1

Binder	SPOT peptide array binding signal intensity
IHTRRPSSTSQYLIR	267

Target: ScPex13
Assay: as above
Procedure, shortened: as §1

Binder	SPOT peptide array binding signal intensity
IHTRRPSSTSQYLIR	10.8

Target: ScRvs167
Assay: as above
Procedure, shortened: as §1

Binder	SPOT peptide array binding signal intensity
IHTRRPSSTSQYLIR	19.8

Target: ScSho1
Assay: as above
Procedure, shortened: as §1

Binder	SPOT peptide array binding signal intensity
IHTRRPSSTSQYLIR	585

Target: ScSla1-D1-D2
Assay: as above
Procedure, shortened: as §1

Binder	SPOT peptide array binding signal intensity
IHTRRPSSTSQYLIR	172

Target: ScSla1-D3
Assay: as above
Procedure, shortened: as §1

Binder	SPOT peptide array binding signal intensity
IHTRRPSSTSQYLIR	14.5

Target: SpAbp1-D1
Assay: as above
Procedure, shortened: as §1

Binder	SPOT peptide array binding signal intensity
IHTRRPSSTSQYLIR	826

Target: SpBbc1
Assay: as above
Procedure, shortened: as §1

Binder	SPOT peptide array binding signal intensity
IHTRRPSSTSQYLIR	60

Target: SpBzz1-D1
Assay: as above
Procedure, shortened: as §1

Binder	SPOT peptide array binding signal intensity
IHTRRPSSTSQYLIR	632

Target: SpBzz1-D2
Assay: as above
Procedure, shortened: as §1

Binder	SPOT peptide array binding signal intensity
IHTRRPSSTSQYLIR	6.5

Target: SpCyk3
Assay: as above
Procedure, shortened: as §1

Binder	SPOT peptide array binding signal intensity
IHTRRPSSTSQYLIR	10

Target: SpHof1
Assay: as above
Procedure, shortened: as §1

Binder	SPOT peptide array binding signal intensity
IHTRRPSSTSQYLIR	51

Target: SpHof1-2
Assay: as above
Procedure, shortened: as §1

Binder	SPOT peptide array binding signal intensity
IHTRRPSSTSQYLIR	10.5

Target: SpHof1-3
Assay: as above
Procedure, shortened: as §1

Binder	SPOT peptide array binding signal intensity
IHTRRPSSTSQYLIR	669

Target: SpHse1
Assay: as above
Procedure, shortened: as §1

Binder	SPOT peptide array binding signal intensity
IHTRRPSSTSQYLIR	352

Target: SpLsb1
Assay: as above
Procedure, shortened: as §1

Binder	SPOT peptide array binding signal intensity
IHTRRPSSTSQYLIR	292

Target: SpLsb4
Assay: as above
Procedure, shortened: as §1

Binder	SPOT peptide array binding signal intensity
IHTRRPSSTSQYLIR	138

Target: SpMyo1
Assay: as above
Procedure, shortened: as §1

Binder	SPOT peptide array binding signal intensity
IHTRRPSSTSQYLIR	138

Target: SpNbp2
Assay: as above
Procedure, shortened: as §1

Binder	SPOT peptide array binding signal intensity
IHTRRPSSTSQYLIR	96.5

Target: SpPex13
Assay: as above
Procedure, shortened: as §1

Binder	SPOT peptide array binding signal intensity
IHTRRPSSTSQYLIR	10

Target: SpRvs167
Assay: as above
Procedure, shortened: as §1

Binder	SPOT peptide array binding signal intensity
IHTRRPSSTSQYLIR	31.3

Target: SpSla1-D1-D2
Assay: as above
Procedure, shortened: as §1

Binder	SPOT peptide array binding signal intensity
IHTRRPSSTSQYLIR	2

Target: SpSla1-D3
Assay: as above
Procedure, shortened: as §1

Binder	SPOT peptide array binding signal intensity
IHTRRPSSTSQYLIR	6
